Data from PubChem BioAssay (NCI).
This is part of a sample that, as a whole, favours compounds with a hit. Of some 83,000 tested, about 20% had one in any assay.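 Values shown are percent growth following 48 h exposure of cells in 96-well plates to a single concentration of compound; below 10 was considered active.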 The source made the active and inactive calls.

The compounds below were run on SK-MEL-5 melanoma (assay: NCI-60 one-dose screen, 48 h (100 = growth as untreated, 0 = no growth, -100 = all killed)). Conditions: 10 µM unless noted.
With `CN1COc2ccc3ccccc3c2C1` the growth was 105% (inactive). With `ClC1C2CC(c3ccccc32)C1Cl` (stereo not given) the growth was 113% (inactive). `NC(=Nc1ccccc1)SCCCCSC(N)=Nc1ccccc1` was tested, and the growth was 93.7% (inactive). `CC12CCC3C(CCC4CC(=O)/C(=C\O)CC43C)C1CCC(=O)O2` (stereo not given) was tested, and the growth was 113% (inactive). With `Cc1cc(CC(=O)O)n(C)c1C(=O)c1ccc(Cl)cc1` the growth was 98.7% (inactive). In the case of `CCOC(=O)C(Cc1ccccc1)(C(=O)OCC)C(Br)C(=O)c1ccccc1` (stereo not given), the growth is reported as 87.2% (inactive). For `Cc1ccccc1NC(=O)c1cc2ccccc2cc1O`, the growth was 17.8% (inactive).

What follows are compounds tested on UACC-62 melanoma in the same assay as above. Conditions: 10 µM unless noted.
In the case of `Cn1[nH]cc(/C=N/C(N)=O)c1=O`, the growth is reported as 105% (inactive). With `CC(=O)n1c2ccccc2c2ccccc21` the growth was 114% (inactive). In the case of `Nc1ncc(-c2cnn(C3CCNCC3)c2)cc1-c1nc2cc(Cl)ccc2o1`, the growth is reported as -100% (active). In the case of `CCOc1cc(C(C)(C)C)ccc1C1=N[C@H](c2ccc(Cl)cc2)[C@H](c2ccc(Cl)cc2)N1C(=O)N1CCN(CC#Cc2cccc3c2CN([C@@H]2CCC(=O)NC2=O)C3=O)CC1`, the growth is reported as 24.3% (inactive). `NC(=O)c1ncn([C@@H]2O[C@H](CO)[C@@H](O)[C@H]2O)n1` was tested, and the growth was 104% (inactive). In the case of `CCCCC1Nc2nc(SC)n(C)c(=O)c2CN(Cc2ccccc2)C1=O` (stereo not given), the growth is reported as 85.9% (inactive). In the case of `Cc1c(C)c(N2C(=O)C=CC2=O)c(C)c(C)c1N1C(=O)C=CC1=O`, the growth is reported as 106% (inactive). With `c1ccc2cc(C[n+]3ccn(CCCCCCCn4cc[n+](Cc5ccc6ccccc6c5)c4)c3)ccc2c1` the growth was 27.3% (inactive). `Cc1c(NCc2nnc3n(Cc4ccccc4)c(=O)c4c5c(sc4n23)CCCC5)c(=O)n(-c2ccccc2)n1C` was tested, and the growth was 80% (inactive). `N#CCNc1ccccc1N` was tested, and the growth was 95.3% (inactive). For `Cc1cc(NC(=O)Nc2cc(Cl)ccc2C)no1`, the growth was 91.1% (inactive). In the case of `CCCCCCCCCCC[C@@H](C[C@H]1OC(=O)[C@H]1CCCCCC)OC(=O)[C@@H](CC(C)C)NC=O`, the growth is reported as 77.3% (inactive). With `Clc1ccc(CCC(Cn2ccnc2)Sc2c(Cl)cccc2Cl)cc1` (stereo not given) the growth was 55% (inactive). `CN1COc2ccc3ccccc3c2C1` was tested, and the growth was 85% (inactive). For `O=C(Nc1cccc([N+](=O)[O-])c1)c1cccc(C(=O)Nc2cccc([N+](=O)[O-])c2)c1`, the growth was 75.1% (inactive). For `ClC1C2CC(c3ccccc32)C1Cl` (stereo not given), the growth was 101% (inactive). `O=C1c2ccccc2-c2c1nc1ccccc1[n+]2[O-]` was tested, and the growth was 105% (inactive). With `NC(=Nc1ccccc1)SCCCCSC(N)=Nc1ccccc1` the growth was 66.5% (inactive). In the case of `CC12CCC3C(CCC4CC(=O)/C(=C\O)CC43C)C1CCC(=O)O2` (stereo not given), the growth is reported as 109% (inactive). With `CCN(CC)CCCCNc1c2ccccc2[n+](C)c2c1[nH]c1ccccc12` the growth was -69.6% (active). With `CCN1C2=C(SC(=S)C1=C1SC(C(=O)OC)=C(C(=O)OC)S1)SC(=Nc1ccc(OC)cc1)C2=O` the growth was -76.8% (active). For `CN(CC(=O)Nc1nc2ccccc2[nH]1)S(=O)(=O)c1ccc(Cl)cc1`, the growth was 66.9% (inactive). `Cc1ccccc1NC(=O)c1cc2ccccc2cc1O` was tested, and the growth was 14.2% (inactive).

The compounds below were run on LOX IMVI melanoma in the same assay as above. Conditions: 10 µM unless noted.
With `Cn1[nH]cc(/C=N/C(N)=O)c1=O` the growth was 96.1% (inactive). With `Nc1ccc2c(c1)/C(=N/O)c1cc([N+](=O)[O-])ccc1-2` the growth was 64.6% (inactive). `Fc1ccc(-c2nnc(/C=C/c3cn(-c4ccccc4)nc3-c3ccccc3)o2)cc1` was tested, and the growth was 83.5% (inactive). With `COc1cc(/C=C/C(=O)c2ccc(F)cc2)ccc1OCCCCCOc1cc2c(cc1OC)C(=O)N1CCCC1C=N2` (stereo not given) the growth was -94% (active). For `O=C(Nc1nc(-c2ccccc2)cs1)c1cc(O)c(O)c(O)c1`, the growth was 40.2% (inactive). With `O=C1/C(=C/c2ccc3cccc(Cl)c3n2)SC(=S)N1CCc1ccc(O)cc1` the growth was 80.7% (inactive). `Nc1ncc(-c2cnn(C3CCNCC3)c2)cc1-c1nc2cc(Cl)ccc2o1` was tested, and the growth was -96.9% (active). For `O=C(NCCc1ccccc1)C1CCC(=O)N1Cc1ccc(Br)cc1` (stereo not given), the growth was 97.8% (inactive). For `Cn1c(=O)c2c(nc(Br)n2CCC(=O)Nc2ccc(F)cc2)n(C)c1=O`, the growth was 89.9% (inactive). In the case of `Cc1cc(C(C)(C)C)cc(C)c1CC1=NCCN1`, the growth is reported as 95% (inactive). `CCOc1cc(C(C)(C)C)ccc1C1=N[C@H](c2ccc(Cl)cc2)[C@H](c2ccc(Cl)cc2)N1C(=O)N1CCN(CC#Cc2cccc3c2CN([C@@H]2CCC(=O)NC2=O)C3=O)CC1` was tested, and the growth was 31.8% (inactive). In the case of `NC(=O)c1ncn([C@@H]2O[C@H](CO)[C@@H](O)[C@H]2O)n1`, the growth is reported as 84.2% (inactive). With `CCCCC1Nc2nc(SC)n(C)c(=O)c2CN(Cc2ccccc2)C1=O` (stereo not given) the growth was 88.6% (inactive). For `c1ccc2cc(C[n+]3ccn(CCCCCCCn4cc[n+](Cc5ccc6ccccc6c5)c4)c3)ccc2c1`, the growth was 40.7% (inactive). With `Cc1c(NCc2nnc3n(Cc4ccccc4)c(=O)c4c5c(sc4n23)CCCC5)c(=O)n(-c2ccccc2)n1C` the growth was 91.6% (inactive). In the case of `N#CCNc1ccccc1N`, the growth is reported as 95.1% (inactive). For `Cc1cc(NC(=O)Nc2cc(Cl)ccc2C)no1`, the growth was 99.3% (inactive). For `COc1cc(C(=O)/C=C/c2cccnc2Nc2ccccc2)cc(OC)c1OC`, the growth was -49.9% (active). In the case of `O=[N+]([O-])c1cnc(Sc2ccncn2)c([N+](=O)[O-])c1`, the growth is reported as 96.8% (inactive). For `O=C(Nc1cccc2ccccc12)c1cc2c(cc1Br)OCO2`, the growth was 91% (inactive). With `CCCCCCCCCCC[C@@H](C[C@H]1OC(=O)[C@H]1CCCCCC)OC(=O)[C@@H](CC(C)C)NC=O` the growth was 14.1% (inactive). For `CCOC(=O)c1c2c(c(C)n1Cc1ccccc1)-c1nc(N)ncc1CC2`, the growth was 92.6% (inactive). `Clc1ccc(CCC(Cn2ccnc2)Sc2c(Cl)cccc2Cl)cc1` (stereo not given) was tested, and the growth was 40.5% (inactive). For `O=C(Nc1cccc([N+](=O)[O-])c1)c1cccc(C(=O)Nc2cccc([N+](=O)[O-])c2)c1`, the growth was 67.6% (inactive). For `O=C1c2ccccc2-c2c1nc1ccccc1[n+]2[O-]`, the growth was 101% (inactive). With `Cc1cc(CC(=O)O)n(C)c1C(=O)c1ccc(Cl)cc1` the growth was 97.9% (inactive). For `CCN(CC)CCCCNc1c2ccccc2[n+](C)c2c1[nH]c1ccccc12`, the growth was -5.07% (active). With `CCN1C2=C(SC(=S)C1=C1SC(C(=O)OC)=C(C(=O)OC)S1)SC(=Nc1ccc(OC)cc1)C2=O` the growth was -72.1% (active). `CN(CC(=O)Nc1nc2ccccc2[nH]1)S(=O)(=O)c1ccc(Cl)cc1` was tested, and the growth was 64.7% (inactive). With `CCOC(=O)C(Cc1ccccc1)(C(=O)OCC)C(Br)C(=O)c1ccccc1` (stereo not given) the growth was 70.4% (inactive).
